Our source for the growth values is PubChem BioAssay (NCI).

Compounds without any hit were thinned out: in the full panel of roughly 83,000, 20% have a hit.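 Plates (96-well) were seeded with cells, treated with compound at one concentration, and incubated for 48 hours before percent growth was determined.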 Values without a mark were called inactive. Calls of active or inactive are those of the source. Rule for the calls: active = growth percent below 10; inactive = the rest.

Some test systems named below: SK-MEL-2 melanoma; EKVX NSCLC; SN12C renal; UO-31 renal; TK-10 renal; ACHN renal; CAKI-1 renal; A498 renal; CCRF-CEM leukemia; MOLT-4 leukemia; SR leukemia; RPMI-8226 leukemia; OVCAR-8 ovarian; OVCAR-5 ovarian; OVCAR-4 ovarian; SK-OV-3 ovarian; IGROV1 ovarian; OVCAR-3 ovarian; HS 578T breast; NCI/ADR-RES ovarian.
Holding throughout (experiment): NCI-60 one-dose screen, 48 h (100 = growth as untreated, 0 = no growth, -100 = all killed)
What all share (details): 10 µM unless noted

Turning to `COc1ccc(-n2nc(C)c3c(Nc4ccc(NC(=O)Nc5cccc(C(F)(F)F)c5)cc4)ncnc32)cc1`, the growth in the experiment with SK-MEL-2 melanoma was -21.1% (active); in the experiment on EKVX NSCLC, 10.1%; in the experiment on SN12C renal, 22.5%; in the experiment on UO-31 renal it was -44.9% (active); in the experiment with TK-10 renal, 10.7%; with ACHN renal, -10.2% (active). Further, the growth is -18.9% (active) in the experiment on CAKI-1 renal; 48.5% in the experiment with A498 renal; 18.2% with CCRF-CEM leukemia; 8.98% (active) in the experiment on MOLT-4 leukemia; 21.2% in the experiment with SR leukemia; -10.9% (active) in the experiment on RPMI-8226 leukemia. Further, the growth in the experiment on OVCAR-8 ovarian was 2.63% (active); in the experiment on OVCAR-5 ovarian, 2.66% (active); in the experiment on OVCAR-4 ovarian it was 7.24% (active); in the experiment with SK-OV-3 ovarian, 16.9%; in the experiment with IGROV1 ovarian, 7.48% (active); in the experiment with OVCAR-3 ovarian, -31.6% (active). The growth in the experiment on HS 578T breast is -6.67% (active); in the experiment with NCI/ADR-RES ovarian, 4.85% (active).

`O=C1Nc2ccc(Br)cc2C12Oc1ccccc1C1CC(c3ccc(F)cc3)=NN12` (stereo not given): the growth in the experiment with SK-MEL-2 melanoma is 98.1%; in the experiment with EKVX NSCLC it was 85.5%; with SN12C renal, 93.3%; in the experiment on UO-31 renal it was 65.6%; in the experiment with TK-10 renal, 121%; in the experiment with ACHN renal, 91%. The growth with CAKI-1 renal was 78.7%; in the experiment on A498 renal, 102%; in the experiment with CCRF-CEM leukemia, 91%; with MOLT-4 leukemia, 74.8%; with SR leukemia, 87.1%; in the experiment on RPMI-8226 leukemia, 84%. The growth in the experiment with OVCAR-8 ovarian is 93.7%; with OVCAR-5 ovarian it was 111%; in the experiment with OVCAR-4 ovarian, 85.5%; with SK-OV-3 ovarian, 102%; with IGROV1 ovarian, 72.8%; in the experiment with OVCAR-3 ovarian it was 96.3%. Moreover, the growth in the experiment with HS 578T breast is 89.1%; in the experiment with NCI/ADR-RES ovarian, 97.3%.

`COc1ccc(CCNc2nc3c(c(=O)n(Cc4ccc(Br)cc4)c(=O)n3C)n2C)cc1OC`: the growth in the experiment on SK-MEL-2 melanoma is 93%; with EKVX NSCLC it was 83.7%; in the experiment on SN12C renal, 91.1%; in the experiment with UO-31 renal, 70.6%; with TK-10 renal, 111%; in the experiment with ACHN renal it was 89.7%. In addition, the growth was 85.6% with CAKI-1 renal; 92.6% in the experiment with A498 renal; 99.7% with CCRF-CEM leukemia; 88.2% in the experiment with MOLT-4 leukemia; 98.9% with SR leukemia; 78.5% in the experiment on RPMI-8226 leukemia. Moreover, the growth in the experiment on OVCAR-8 ovarian is 90.5%; with OVCAR-5 ovarian, 94%; in the experiment with OVCAR-4 ovarian, 80.1%; with SK-OV-3 ovarian, 94.9%; in the experiment on IGROV1 ovarian, 83.2%; in the experiment on OVCAR-3 ovarian it was 98.4%. The growth was 91.1% in the experiment on HS 578T breast and 82.9% with NCI/ADR-RES ovarian.

In the case of `O=C1/C(=C/c2ccccc2)SC(=S)N1CCc1ccc(O)cc1`, the growth with SK-MEL-2 melanoma is 101%; with EKVX NSCLC, 91.9%; in the experiment with SN12C renal, 91.3%; with UO-31 renal it was 65%; in the experiment on TK-10 renal, 99.9%; in the experiment on ACHN renal, 93.9%. Also, the growth with CAKI-1 renal was 73.3%; in the experiment with A498 renal it was 92.1%; in the experiment with CCRF-CEM leukemia, 74.2%; in the experiment with MOLT-4 leukemia, 88.6%; in the experiment on SR leukemia, 93.7%; in the experiment on RPMI-8226 leukemia, 95.5%. Moreover, the growth is 96.3% with OVCAR-8 ovarian; 103% in the experiment on OVCAR-5 ovarian; 76.4% in the experiment with OVCAR-4 ovarian; 85% with SK-OV-3 ovarian; 82.3% with IGROV1 ovarian; 97.4% with OVCAR-3 ovarian. Further, the growth with HS 578T breast is 76.9%; in the experiment with NCI/ADR-RES ovarian, 99.3%.

For `COc1ccc(S(=O)(=O)N2CCCCC2)cc1NC(=O)c1[nH]c(C)c2c1CCCCC2=O`, the growth was 19.6% with SK-MEL-2 melanoma; 33.9% in the experiment on EKVX NSCLC; 34.9% with SN12C renal; 9.67% (active) in the experiment with UO-31 renal; 1.34% (active) in the experiment with TK-10 renal; 19.8% in the experiment on ACHN renal. The growth was 11.4% with CAKI-1 renal; -19.2% (active) with A498 renal; 42% in the experiment with CCRF-CEM leukemia; 36.6% with MOLT-4 leukemia; 34.3% in the experiment with SR leukemia; 10.1% in the experiment with RPMI-8226 leukemia. Moreover, the growth was 32.8% in the experiment on OVCAR-8 ovarian; 48.4% in the experiment on OVCAR-5 ovarian; 42% in the experiment on OVCAR-4 ovarian; 19.7% in the experiment on SK-OV-3 ovarian; 15.3% with IGROV1 ovarian; 23.5% in the experiment on OVCAR-3 ovarian. Also, the growth is 15.4% with HS 578T breast and 28.3% in the experiment on NCI/ADR-RES ovarian.

In the case of `COc1ccc(-c2n[nH]nc2-c2csc3ccccc23)cc1OC`, the growth in the experiment with SK-MEL-2 melanoma is 15%; in the experiment with EKVX NSCLC, 45.8%; in the experiment on SN12C renal, 34%; with UO-31 renal, 35.1%; in the experiment on TK-10 renal, 53.2%; in the experiment on ACHN renal, 37.7%. In addition, the growth in the experiment with CAKI-1 renal is 23.2%; with A498 renal it was 1.02% (active); in the experiment with CCRF-CEM leukemia, 22.8%; in the experiment on MOLT-4 leukemia it was 11%; with SR leukemia, 21.3%; with RPMI-8226 leukemia, 34.8%. For the same compound, the growth in the experiment with OVCAR-8 ovarian was 36.9%; in the experiment with OVCAR-5 ovarian, 66.2%; with OVCAR-4 ovarian, 49%; in the experiment on SK-OV-3 ovarian, 14.2%; in the experiment with IGROV1 ovarian it was 48.8%; with OVCAR-3 ovarian it was 11.9%. Further, the growth in the experiment with HS 578T breast was 6.17% (active); with NCI/ADR-RES ovarian it was 13.5%.

Regarding `COc1cc2c(cc1-c1c(C)noc1C)ncc1nc(C3CCOCC3)n([C@@H](C)COC(F)F)c12`, the growth with SK-MEL-2 melanoma is 76.4%; in the experiment with EKVX NSCLC it was 55.8%; in the experiment on SN12C renal it was 66.5%; with UO-31 renal, -38.3% (active); in the experiment on TK-10 renal it was 26.6%; with ACHN renal, 36.9%. Moreover, the growth in the experiment on CAKI-1 renal is -11.1% (active); with A498 renal it was -6.79% (active); in the experiment with CCRF-CEM leukemia, 55.6%; with MOLT-4 leukemia, 48%; in the experiment on SR leukemia it was 28.5%; in the experiment with RPMI-8226 leukemia, 18.4%. Moreover, the growth in the experiment on OVCAR-8 ovarian was 45%; in the experiment on OVCAR-5 ovarian, 65.2%; in the experiment with OVCAR-4 ovarian, 46.4%; with SK-OV-3 ovarian, 2.74% (active); with IGROV1 ovarian it was 67%; in the experiment with OVCAR-3 ovarian it was 42.3%. Besides, the growth was 8.31% (active) in the experiment with HS 578T breast and 50.6% in the experiment on NCI/ADR-RES ovarian.
